This is an account of results in PubChem BioAssay AID1135 (Sanford-Burnham Center for Chemical Genomics, 2008).

In all, about 200,000 compounds went through this assay and about 65 (0.03%) were called active.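 How the source made its calls: active means over 50% inhibition of tissue-nonspecific alkaline phosphatase at 20 µM in the single-dose screen; inactive means the rest.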 For the sample, actives were picked, then their nearest neighbours and some compounds at random.

Chain of Alkaline phosphatase, tissue-nonspecific isozyme (Homo sapiens) (P05186 whole entry, looked up): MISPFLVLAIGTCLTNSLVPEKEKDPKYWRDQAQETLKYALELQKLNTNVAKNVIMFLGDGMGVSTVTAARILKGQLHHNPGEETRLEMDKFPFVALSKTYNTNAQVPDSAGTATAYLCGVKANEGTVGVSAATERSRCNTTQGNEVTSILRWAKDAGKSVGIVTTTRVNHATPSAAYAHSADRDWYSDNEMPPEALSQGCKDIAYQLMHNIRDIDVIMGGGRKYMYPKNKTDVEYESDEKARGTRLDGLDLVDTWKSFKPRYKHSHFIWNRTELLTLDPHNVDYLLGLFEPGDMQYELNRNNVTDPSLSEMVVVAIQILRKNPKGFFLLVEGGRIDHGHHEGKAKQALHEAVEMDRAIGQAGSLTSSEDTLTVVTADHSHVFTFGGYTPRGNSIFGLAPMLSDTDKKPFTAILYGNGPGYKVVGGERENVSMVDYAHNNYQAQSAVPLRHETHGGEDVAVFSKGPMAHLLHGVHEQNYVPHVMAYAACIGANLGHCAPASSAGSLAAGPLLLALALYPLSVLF

This experiment concerns the target Alkaline phosphatase, tissue-nonspecific isozyme (Homo sapiens) (UniProt P05186). In words: blockers of alkaline phosphatase TNAP activity – biochemical, luminescent, high phosphate acceptor level, uHTS, primary screen (AID 1135).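 Further: plate controls were DMSO wells for no effect and EDTA-quenched wells as full inhibition for full effect.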 Conditions: purified TNAP, CDP-star luminescence, 1 M DEA; at 20 µM; hits give high values.
In the case of `COc1cccc(N(Cc2nnc3n2CCCCC3)C(=O)Nc2ccccc2F)c1`, the inhibition is -2.9% (inactive).
Turning to `COc1ccc(OC)c(S(=O)(=O)NCCC(C)C)c1`, the inhibition was -7.1% (inactive).
With `O=C(NCCN1C(=O)S/C(=C\c2cccnc2)C1=O)c1cccc(OC(F)F)c1`, the inhibition was -0.3% (inactive).
To `COc1cccc(CN(C)CC(=O)NCc2ccccc2Cl)c1OC` belongs 1.3% (inactive); to `O=C(O)c1ccc(N/N=C/c2ccc3ncccc3c2)cc1`, 0.7% (inactive).
For the compound `Cc1ccccc1C1=NC(C(F)(F)F)(C(F)(F)F)c2c(n(-c3ccc(F)cc3)c(=O)[nH]c2=O)N1`, the inhibition was -3.5% (inactive).
As to `C/C(=N/NC(=O)CSc1ccccn1)c1ccc([N+](=O)[O-])cc1`, the inhibition was -4.8% (inactive).
As to `O=c1c(-c2ccccc2)coc2cc(O)ccc12`, the inhibition was -6.9% (inactive).
With `CCNS(=O)(=O)c1ccc(NC(=O)c2cncc(Br)c2)cc1`, the inhibition is -1% (inactive).
For `CCCCNC(=O)C1CCC(CNS(=O)(=O)c2ccc(NC(C)=O)cc2)CC1` (configuration not stated), the inhibition was -2.5% (inactive).
As to `S=C(NCC1CCCO1)N1CCN(c2ccc(Cl)c(Cl)c2)CC1` (configuration not stated), the inhibition is -1.7% (inactive).
As to `CCN1CCN(c2cc3nc(C)n(Cc4ccccc4)c(=O)c3cc2NC(=O)c2ccccc2F)CC1`, the inhibition was -2.8% (inactive).
To `CN(C)c1ccc(/C=N/NC(=O)C(O)c2ccc(Br)cc2)cc1` (configuration not stated) belongs -1.9% (inactive).
For the compound `CCOc1ccc(C(c2c(C)[nH][nH]c2=O)c2c(C)[nH][nH]c2=O)cc1OCC`, the inhibition is 71.4% (active).
Regarding `Cc1cc(C(=O)COC(=O)CNC(=O)c2ccc(F)cc2)c(C)n1Cc1ccco1`, the inhibition is 1.3% (inactive).
Consider `CCCCN(C)CCNC(=O)CSCc1ccc(C)cc1`, for which the inhibition is -5.4% (inactive).
Take `O=C(NNc1c2ccccc2nc2ccccc12)c1cc2ccccc2cc1O`: the inhibition is 26.1% (inactive).
The same measure for `Cc1c(NC(=S)Nc2ccccc2)c(=O)n(-c2ccccc2)n1C`: 4.8% (inactive).
To `CCOc1ccc(CCN2C(=O)c3cccnc3C2=O)cc1OCC` belongs 2.6% (inactive).
In the case of `O=C(Oc1c(-c2ccco2)oc2ccccc2c1=O)c1cccnc1`, the inhibition was -3.4% (inactive).
As for `Cn1c(=N)n(CC(O)c2cccs2)c2ccccc21` (configuration not stated), the inhibition is -2% (inactive).
For `CCN(CC)CCN(C(=O)c1ccc(N2C(=O)CCC2=O)cc1)c1nc2cc3c(cc2s1)OCO3`, the inhibition was -2.1% (inactive).

The inhibition is the relative decrease from the control value, in per cent.
